Assay results: PubChem BioAssay (NCI)
This is part of a sample that, as a whole, favours compounds with a hit. Of some 83,000 tested, about 20% had one in any assay.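 Step 1: grow cells in 96-well plates. Step 2: add test compound at a single concentration. Step 3: incubate 48 h. Step 4: record percent growth.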 Active and inactive are the calls of the source.

Tested on: OVCAR-4 ovarian
Experiment: NCI-60 one-dose screen, 48 h (100 = growth as untreated, 0 = no growth, -100 = all killed)
Conditions: 10 µM unless noted
Description: Growth inhibition of the OVCAR-4 human tumor cell line is measured as a screen for anti-cancer activity. Cells are grown in 96 well plates and exposed to the test compound for 48 hours. Compounds are tested at a single concentration, which is 10^-5 M for most compounds. The reported endpoint is percent growth (GI% or GIPRCNT), where numbers from 0 - 100% represent growth inhibition, and numbers from -100% - 0 represent cell death. For example, a value of 40 represents 60% growth inhibition. A value of 0 means no net growth occurred over the course of the experiment. A value of -40 indicates 40% of cells at the beginning of the experiment died by the end of the experiment. A value of -100 means all cells are dead at the end of the experiment.
NCI-60 Human Tumor Cell Lines Screen was performed using the standard one-dose NCI protocol, which is described in more detail at https://dtp.cancer.gov/discovery_development/nci-60/default.htm.
Compounds with GIPRCNT values below 10 were considered active. Activity score was based on GIPRCNT using the following formula: […]
Score is 0 for GIPRCNT values of 100 or above, 50 for GIPRCNT values of 0, and 100 for GIPRCNT values of -100.

| SMILES | growth |
| --- | --- |
| COc1ccc(-c2c(N)n[nH]c2-c2ccc(Cl)cc2O)cc1OC | 94.1% (inactive) |
| O=C(Nc1ccccc1)Nc1cccc(Oc2nnc(Cl)c3ccccc23)c1 | 0.217% (active) |
| O=c1c2c3c(sc2n2c(-c4cc(-c5ccccc5)nn4-c4ccccc4)nnc2n1Cc1ccccc1)CCCC3 | 83.2% (inactive) |
| COC(=O)c1ccc(C2Nc3ccc(S(=O)(=O)Nc4ccc(C)c(C)c4)cc3C3OCCC23)cc1 (stereo not given) | 82.8% (inactive) |
| COCCc1ccc(OCC(O)CNC(C)C)cc1 (stereo not given) | 98.8% (inactive) |
| CC(C)C(=O)Nc1n[nH]c2cc(-c3cccc(NS(=O)(=O)C4CC4)c3)ccc12 | 52.8% (inactive) |
| CCCCCCCCCCN(CCCCCCCCCC)CC(=O)c1ccc2cc(Br)c3ccccc3c2c1 | 77.4% (inactive) |
| Cc1cc(NCc2cc(Nc3ccnc4cc(Cl)ccc34)ccc2F)nc(Cl)n1 | 34% (inactive) |
| CC/C=C1/C(=O)C=C[C@@H]1C/C=C\CCCC(=O)O | 86.9% (inactive) |
| N#C/C(=C\c1ccc2c(c1)OCO2)n1nnc2cc(F)c(F)cc21 | 64.6% (inactive) |
| COc1ccccc1NC(=O)N/C(N)=N/c1nc2ccccc2s1 | 50.7% (inactive) |
| Cc1cc(NCCCCNc2ccnc3cc(Cl)ccc23)nc(Nc2ccc(C(=O)N3CCCCC3)cc2)n1 | 34.8% (inactive) |
| COc1cccc(-c2nc3sccn3c2/C=C/C(=O)c2ccc(C(F)(F)F)cc2)c1 | 92.9% (inactive) |
| COc1ccc(C2CC(c3cccc(OC)c3)=NN2C(=O)c2cc(OC)c(OC)c(OC)c2)cc1 (stereo not given) | 56.6% (inactive) |
| COc1cc2c(cc1-c1c(C)noc1C)ncc1nc(C3CCC(F)(F)CC3)n(C3CCC(OC(F)F)CC3)c12 (stereo not given) | 50.5% (inactive) |
| CC1(C)OC2C(CO[Si](C)(C)C(C)(C)C)OC(n3c(I)c(C#C[Si](C)(C)C)c(=O)[nH]c3=O)C2O1 (stereo not given) | -68.4% (active) |
| COc1ccc(CNC(=O)C(O)C(Cc2ccccc2)NC(=O)c2[nH]c3ccccc3c(=O)c2C)cc1OC (stereo not given) | 111% (inactive) |
| Cn1c2c(c3ccc(Cl)c(Cl)c31)C(C#N)C1(CCNCC1)NC2=O (stereo not given) | 53.5% (inactive) |
| Cc1cc(NCCCCNc2ccnc3cc(Cl)ccc23)nc(Nc2ccc(C(=O)N3CCCC3)cc2)n1 | 48.4% (inactive) |
| COc1cc(Cn2ncc3ccc(NC(=O)c4cc5ccccc5oc4=N)cc32)cc(OC)c1OC | 86.6% (inactive) |

| SMILES | growth |
| --- | --- |
| CCCCCCCC/C=C\CCCCCCCCOc1ccccc1CC(=O)NCC[N+](C)(C)C | 78.7% (inactive) |
| O=C(Nc1cccc(Cl)c1)c1cc(N=Nc2ccc([N+](=O)[O-])cc2Cl)ccc1O | 59.9% (inactive) |
| N#Cc1c(-c2cccc(Cl)c2)cc(-c2cccc(Cl)c2)[nH]c1=O | 68.4% (inactive) |
| Cc1c(C(=O)OC(=NC2CCCCC2)NC2CCCCC2)sc2c1c(=O)nc1c(C#N)n[nH]n12 | 105% (inactive) |
| O=[N+]([O-])c1ccc(Sc2cccc[n+]2[O-])c2nonc12 | 40.9% (inactive) |
| COc1ccc(-c2csc(C3=C(O)CN(C(C)C)C3=N)n2)cc1OC | 117% (inactive) |
| COc1cccc(-c2nn(-c3ccccc3)cc2-c2ccnc(NCCNC(=O)c3ccccc3)c2)c1 | 53.7% (inactive) |
| CC(=O)OC1CCC2(C)C(=CC3C4CCC(=O)C4(C)CCC32)C1 (stereo not given) | 103% (inactive) |
| O=c1[nH][n+](-c2ccc(Cl)cc2)no1 | 83.5% (inactive) |
| Cn1cc(-c2csc(-c3ccccc3)n2)c2cccnc21 | -19.4% [100 µM] (active) |
| COc1ccc(C2=NN(C(=O)c3cc(OC)c(OC)c(OC)c3)C(c3ccc(Cl)cc3)C2)cc1OC (stereo not given) | 52% (inactive) |
| CCN(CC)CCn1nc2c3c(cccc3c1=O)-c1ccccc1-2 | 51.6% (inactive) |
| CCCCCCCCn1ccc2cc(NC(=O)Cn3cc(CN4CCCC4)nn3)ccc21 | 76.2% (inactive) |
| O=C(Nc1ccc(Cl)cc1)Nc1ccc(Cl)c(C(F)(F)F)c1 | 30.6% (inactive) |
| COC(=O)c1ccc(CSc2nnc(-c3c(C)nc4ccc(C)cn34)o2)cc1 | 94% (inactive) |
| Cn1ccc2c(c1=O)C(=O)c1nccc3c1c-2nc1ccccc13 | -44.9% (active) |
| COc1ccccc1CNCCCN1C(=O)c2ccc3c4c(ccc(c24)C1=O)C(=O)N(CCCNCCCCN)C3=O | -84.9% (active) |
| N#Cc1c(-c2cccc(Cl)c2)cc(-c2cccc(F)c2)[nH]c1=O | 83.7% (inactive) |
| COc1cccc(Nc2nccc(Nc3ccc4[nH]ncc4c3)n2)c1 | -59.6% (active) |
| Cc1cc(O)c(C2=NN(c3ccc(S(N)(=O)=O)cc3)C(c3ccccc3Cl)C2)cc1Cl (stereo not given) | 34.3% (inactive) |
